RE007 growth inh: qHTS Assay for Inhibitors of the HIV-1 protein Vpr; S. pombe RE007 Vpr strain, BacTiter-Glo ATP luminescence, 24 h; Potency, µM (highest dose often 92.2 µM), actives largely listed as inhibitors; 360,000 tested, 0.21% active; active means well fitted falling curve with a large enough effect; inconclusive means small, poorly fitted or top-dose-only effect; inactive means no such curve, though single readings can be large or run the other way; further: nearly all actives have a fitted effect of over 50% in size
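Fission yeast RE007 carrying one integrated HIV-1 vpr copy, seeded at OD 0.01 in PMG+AL medium with 23 nL pinned compound. Grown 24 h at 30 degrees; viability read by BacTiter-Glo luminescence after 5 min.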
Pf growth 48h: Primary qHTS for delayed death inhibitors of the malarial parasite plastid, 48 hour incubation. P. falciparum luciferase growth in erythrocytes, 48 h. Potency, µM (titrated, usually from 28.7 µM), hits mostly inhibitors. 310,000 tested, 5.9% active; active means well fitted inhibition curve with a large enough effect; inconclusive means small, poorly fitted or top-dose-only effect, or another doubt; inactive means no such curve, though single readings can be large or run the other way
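Erythrocytes infected with P. falciparum carrying an integrated firefly luciferase reporter (2% hematocrit, 0.1% parasitemia final) were exposed to compounds in RPMI 1640 with 0.5% Albumax at 37 C, 5% CO2. Growth inhibition was scored as reduced luminescence.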
NS1 inh: qHTS Assay for Inhibitors of Influenza NS1 Protein Function | AID 2326, 2010 | Potency, µM (top dose mostly 46.1 µM) | 270,000 tested, 0.4% active; further: actives are rising curves; nearly all actives have a fitted effect of over 50% in size
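Read-out: OD600 growth recovery of NS1-expressing budding yeast. Cells grown overnight at 30C in -URA glucose medium, washed, resuspended and diluted 1:100 in 2% galactose assay medium, pH 6.0. Same strain lacking NS1 served as positive control.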
Pf growth 96h: Primary qHTS for delayed death inhibitors of the malarial parasite plastid, 96 hour incubation; P. falciparum luciferase reporter growth, 96 h; Potency, µM (doses to about 28.7 µM), actives largely listed as inhibitors; 320,000 tested, 6.9% active; AID 504834, 2011; active means well fitted inhibition curve with a large enough effect; inconclusive means small, poorly fitted or top-dose-only effect, or another doubt; inactive means no such curve, though single readings can be large or run the other way
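Parasite growth measured via integrated firefly luciferase reporter in P. falciparum. Infected erythrocytes at 2% hematocrit, 0.05% parasitemia final were treated 96 hours at 37 C under 5% CO2, and luminescence was read.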
SARS PLP yeast: qHTS of Yeast-based Assay for SARS-CoV PLP; S. cerevisiae expressing SARS-CoV PLpro, growth rescue; Potency, µM (highest dose often 32.9 µM), most hits filed as activators; 330,000 tested, 0.19% active; AID 485353, 2010; further: nearly all actives have a fitted effect of over 55% in size
A number is an active result; . = inactive; ? = inconclusive; / = no result shown; [ ] = dose if it differs, or a comment. Most compounds without a hit are left out; they make up all but 9.5% or so of the library. Unless noted, the call rests on the fitted dose curve.

SMILES	RE007 growth inh	Pf growth 48h	NS1 inh	Pf growth 96h	SARS PLP yeast
O=C(NNS(=O)(=O)c1ccc(F)cc1)c1ccc(S(=O)(=O)N2CCCCC2)cc1	.	.	.	?	.
CCc1nc(SCC(=O)c2ccc3c(c2)OCCO3)c2ccccc2n1	.	?	.	10µM	.
COc1ccccc1-c1cccc([C@@H]2C[C@H]3[C@@H](CN2)CON3C)c1	.	/	/	/	/
Cc1cc(N2CCOCC2)c(F)cc1C(=O)c1ccccc1	12.6µM	?	.	?	.
Cn1ncc2c(Nc3ccc(Br)cc3)nc(Nc3ccc(Br)cc3)nc21	.	2.1µM	.	9.3µM	.
O=C(CCl)N(c1ccccc1)c1c[nH]c2ccccc12	?	1.7µM	.	1.2µM	.
O=C(NCc1nc2ccccc2[nH]1)C1=C[C@H](c2ccccc2)C[C@H](OCc2ccc(CO)cc2)O1	.	1.04µM	.	1.65µM	.
Cc1c(-c2cccs2)[n+](=O)c2c(n1[O-])CCCCC2	.	.	.	10µM	.
S=c1[nH]nc(SCc2ccccc2)c2[nH]cnc12	.	/	/	/	/
CCOC(=O)C1CCN(C(=O)c2ccc3c(=O)n4nc(Nc5ccccc5OC)sc4nc3c2)CC1	.	/	/	/	/
C#Cc1ccc([C@H]2C=C(C(=O)N3CCN(Cc4ccccc4)CC3)O[C@@H](OCC)[C@@H]2CCCO)cc1	.	?	.	10µM	.
Cc1cc(Nc2nc3ccccc3nc2Cl)n(-c2ccccc2)n1	.	/	.	?	.
CCO[C@H]1OC(C(=O)NCc2nc3ccccc3[nH]2)=C[C@@H](c2csc3ccccc23)[C@@H]1CCCO	.	10.4µM	.	10.4µM	.
Oc1ccc(Cl)cc1CNCc1ccc(F)c(F)c1	.	3.3µM	/	5.2µM	.
COc1cccc(N2C(=O)C3CCCN3C2=S)c1 (stereo unspecified)	.	.[0.00184 µM]	.	?	.
O=C(CCNC(=O)N1CC(=O)Nc2ccccc21)NCc1ccc(Cl)cc1	.	/	/	/	/
CCCCc1nc(Cl)c(C#N)c2c1CSC(C)(C)C2	.	.	.	.	.
Cc1ccc(-c2nn(CCC(N)=O)c(=O)c3ccccc23)cc1	.	.	.	?	.
COc1ccc(C(=O)Nc2c(Cl)cc(Cl)cc2C(=O)N2CCOCC2)cc1	.	.	.	.	.
CC(NC(=O)c1ccco1)C(=O)N1CCN(C(c2ccccc2)c2ccccc2)CC1 (stereo unspecified)	.	13µM	.	.	.
OC(COc1ccccc1)CN1CCOCC1 (stereo unspecified)	.	.	.	12µM	.
O=C(Nc1cccc(O)c1)C1CC(c2ccc(Cl)cc2)=NO1 (stereo unspecified)	.	.	.	.	.
Cc1ccc(C)c(NC(=S)NCCc2ccc(F)cc2)c1	.	13.1µM	.	?	.
COc1ccc(NC(=O)CCC(=O)N2CCCC2)c([N+](=O)[O-])c1	.	.	.	.	.
O=C(CC(c1ccccc1)c1ccccc1)Nc1ccc(O)cc1	.	.	.	.	.
O=C(c1ccccc1)C1CC1c1ccccc1 (stereo unspecified)	18µM	/	/	/	/
COC(=O)CNc1nc(Cl)nc(NC2CCCCC2)n1	.	.	.	5.22µM	.
COc1ccc(-c2nc(CS(=O)(=O)CC(=O)NCCCN3CCN(C)CC3)c(C)o2)cc1	.	.	.	.	.
Cc1sc(C(=O)Nc2ccc3ccccc3c2)cc1CC(=O)O	.	.	/	.	.
